# The supplement of paper PMC9262897, “Low-cost anti-mycobacterial drug discovery using engineered E. coli” (Nature Communications, 2022)
# Structures can show the parent of a compound that is named as a salt. ± gives the standard deviation of the averaged measurements.
# Test system: E. coli TESEC Alr+ wild-type control
# Experiment: growth (OD600 after 10 h); higher = more growth (less inhibition)
# Conditions: compound 0.1 mM; raw OD600 reference: median of DMSO wells 0.49, cell-free background 0.052
# Description: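 TESEC Mtb Alr E. coli (ΔaraC ΔtolC ΔentC Δalr ΔdadX, arabinose-inducible Mtb Alr) or the Alr+ wild-type control strain, grown in defined M9-fructose medium without D-alanine in 96-well plates with Prestwick library compounds at 0.1 mM and 1% DMSO. Low Alr induction is 0.1 µM arabinose and high induction is 10 mM arabinose.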
row,Compound,growth
1,CC(C)C[C@H]1C(=O)N2CCC[C@H]2[C@]2(O)O[C@](NC(=O)[C@@H]3C=C4c5cccc6[nH]c(Br)c(c56)C[C@H]4N(C)C3)(C(C)C)C(=O)N12 [Bromocryptine mesylate],0.511 ± 0.046
2,CC(C)(C)NCC(O)c1ccccc1Cl (stereo not given) [Tulobuterol],0.507 ± 0.082
3,CC(C)c1cccc(C(C)C)c1O [Propofol],0.55 ± 0.038
4,O=C(CCCN1CCC(n2c(=O)[nH]c3ccccc32)CC1)c1ccc(F)cc1 [Benperidol],0.407 ± 0.02
5,CC1C=CC=CCCC=CC=CC=CC=CC(OC2OC(C)C(O)C(N)C2O)CC2OC(O)(CC(O)C(O)CCC(O)CC(O)CC(O)CC(=O)OC(C)C(C)C1O)CC(O)C2C(=O)O (stereo not given) [Nystatine],0.471 ± 0.021
6,O=c1[nH]c2ccccc2n1CCCN1CCC(n2c(=O)[nH]c3cc(Cl)ccc32)CC1 [Domperidone],0.406 ± 0.011
7,C#C[C@]1(O)CC[C@H]2[C@@H]3CCC4=CC(=O)CCC4=C3C=C[C@@]21CC [Gestrinone],0.287 ± 0.011
8,O=C(CCCN1CCC2(CC1)C(=O)NCN2c1ccccc1)c1ccc(F)cc1 [Spiperone],0.509 ± 0.042
9,C[N+]12CCC(CC1)C(OC(=O)C(O)(c1ccccc1)c1ccccc1)C2 (stereo not given) [Clidinium bromide],0.611 ± 0.031
10,C[CH2][Hg][S]c1ccccc1C(=O)[O-].[Na+] [Thimerosal],0.216 ± 0.1
11,C[N+]1(C)CCCC(OC(=O)C(O)(c2ccccc2)c2ccccc2)C1 (stereo not given) [Mepenzolate bromide],0.435 ± 0.012
12,CCC(=O)O[C@H]1CC[C@H]2[C@@H]3CCC4=CC(=O)CC[C@]4(C)[C@H]3CC[C@]12C [Testosterone propionate],0.351 ± 0.039
13,O[C@@H]1CCCC[C@H]1N1CCC(c2ccccc2)CC1 [L(-)-vesamicol hydrochloride],0.521 ± 0.091
14,C[C@@H]1C[C@@H]([C@H](O)CC2CC(=O)NC(=O)C2)C(=O)[C@@H](C)C1 [Cycloheximide],0.529 ± 0.06
15,CC[C@@H](CO)NC(=O)[C@@H]1C=C2c3cccc4[nH]cc(c34)C[C@H]2N(C)C1 [Methylergometrine maleate],0.523 ± 0.018
16,CC(C)CC(N(C)C)C1(c2ccc(Cl)cc2)CCC1 (stereo not given) [Sibutramine HCl],0.602 ± 0.091
17,COc1ccc(C(=O)N2CCCC2=O)cc1 [Aniracetam],0.467 ± 0.054
18,CN1C[C@H](CNC(=O)OCc2ccccc2)C[C@@H]2c3cccc4c3c(cn4C)C[C@H]21 [Metergoline],0.04927 ± 5.8e-05
19,CCC1(CC)C(=O)C=CNC1=O [Pyrithyldione],0.458 ± 0.024
20,O=P1(NCCCl)OCCCN1CCCl (stereo not given) [Ifosfamide],0.517 ± 0.077

row,Compound,growth
1,CCCC(C)(COC(N)=O)COC(=O)NC(C)C (stereo not given) [Carisoprodol],0.594 ± 0.082
2,CCN[C@@H](C)Cc1cccc(C(F)(F)F)c1 [Dexfenfluramine hydrochloride],0.466 ± 0.025
3,CC(=O)O[C@H]1CC[C@@]2(C)C(=CC[C@@H]3[C@@H]2CC[C@]2(C)C(=O)CC[C@@H]32)C1 [Dehydroisoandosterone 3-acetate],0.253 ± 0.0042
4,NCC1(CC(=O)O)CCCCC1 [Gabapentin],0.565 ± 0.076
5,CC(=O)OC1CN2CCC1CC2 (stereo not given) [Aceclidine Hydrochloride],0.459 ± 0.015
6,CNC(C)(C)Cc1ccccc1 [Mephentermine hemisulfate],0.48 ± 0.047
7,C1CCc2nnnn2CC1 [Pentylenetetrazole],0.46 ± 0.054
8,CC(Cc1ccc(O)cc1)NCC(O)c1cc(O)cc(O)c1 (stereo not given) [Fenoterol hydrobromide],0.575 ± 0.046
9,CCN(C(C)=O)c1cccc(-c2ccnc3c(C#N)cnn23)c1 [Zaleplon],0.504 ± 0.065
10,C=C1C[C@@H]2[C@H](CC[C@]3(C)C(=O)CC[C@@H]23)[C@@]2(C)C=CC(=O)C=C12 [Exemestane],0.322 ± 0.0079
11,N[C@@H]1C[C@H]1c1ccccc1 [Tranylcypromine hydrochloride],0.529 ± 0.055
12,COc1ccc(C(CN(C)C)C2(O)CCCCC2)cc1 (stereo not given) [Venlafaxine],0.438 ± 0.018
13,CCCC[N+]1(C)[C@@H]2CC(OC(=O)[C@H](CO)c3ccccc3)C[C@H]1[C@@H]1O[C@@H]12 (stereo not given in full) [Butylscopolammonium (n-) bromide],0.531 ± 0.1
14,"NCC(O)c1ccc(O)cc1 (racemic) [(+,-)-Octopamine hydrochloride]",0.584 ± 0.08
15,O=c1[nH]c2ccccc2n1C1CCN(CCCC(c2ccc(F)cc2)c2ccc(F)cc2)CC1 [Pimozide],0.52 ± 0.043
16,c1ccc2c(c1)OCC(C1=NCCN1)O2 (stereo not given) [Idazoxan hydrochloride],0.598 ± 0.015
17,C[C@]12CC[C@@H]3c4ccc(OC(=O)N(CCCl)CCCl)cc4CC[C@H]3[C@@H]1CC[C@@H]2O [Estramustine],0.399 ± 0.008
18,CN1CCN(C(=O)OC2c3nccnc3C(=O)N2c2ccc(Cl)cn2)CC1 (stereo not given) [Zopiclone],0.454 ± 0.011
19,C[N+]1([O-])[C@@H]2C[C@@H](OC(=O)[C@H](CO)c3ccccc3)C[C@H]1[C@@H]1O[C@@H]12 (stereo not given in full) [Scopolamin-N-oxide hydrobromide],0.472 ± 0.045
20,CC(O)(CS(=O)(=O)c1ccc(F)cc1)C(=O)Nc1ccc(C#N)c(C(F)(F)F)c1 (stereo not given) [Bicalutamide],0.3777 ± 0.0027
